Test results reported in PubChem BioAssay AID463173 (ICCB-Longwood Screening Facility, Harvard Medical School, 2010).
In all, about 52,000 compounds went through this assay and about 4,300 (8.3%) were called active. Shown is part of a subset that was picked to be rich in actives. Values without a mark were called inactive. Rule as the data show it: active = survival mostly below about 52% (no sharp cut-off); inactive = mostly above about 56%.

The molecules below were run on DeltatarO mutant (assay: S. aureus survival, RN4220 and DeltatarO strains – OD600, teichoic acid synthesis inhibitors, primary screen (AID 463173)). Conditions: S. aureus RN4220 wild type/DeltatarO growth, OD600, 18 h, hits give low values, screened at 18.75 µg/mL (by protocol).

| Compound | survival |
| --- | --- |
| CCOC(=O)CSc1nc2sc3c(c2c(=O)n1Cc1ccccc1)CC(C)CC3 (stereo not drawn) | 64% |
| CCOC(=O)C(C)Nc1ncnc2onc(C)c12 (stereo not drawn) | 53% |
| Cc1nn2c(=O)cc(COC(=O)c3ccc(NC(=O)c4cccc(Br)c4)cc3)nc2s1 | 97% |
| Cc1cccc(-c2nc(C)c(CCNC(=O)C(=O)Nc3ccccc3C#N)s2)c1 | 85% |
| CC(C)CCSc1nc2c(c(=O)n(C)c(=O)n2C)n1Cc1ccccc1Cl | 34% (active) |
| Cc1ccc(S(=O)(=O)N(Cc2nc(-c3cccc(C)c3)no2)C2CCCCC2)cc1 | 46% (active) |
| CNC(=O)c1cc(Nc2nnc(-c3ccc(O)cc3)c3ccccc23)ccc1OC | 170% |
| Cc1cc(=O)c2cc(C(=O)Nc3ccccc3C)ccc2[nH]1 | 84% |
| CC1C(=O)CC(c2ccco2)NC1c1ccco1 (stereo not drawn) | 56% |
| CCCCN1C(=O)C(O)(CC(=O)c2ccc(CC)cc2)c2cc(Br)ccc21 (stereo not drawn) | 32% (active) |
| Cc1ccc(CNC(=O)Cn2c3ncccc3c(=O)n2-c2ccc(C)cc2)cc1 | 116% |
| CCc1nn2c(=O)cc(COC(=O)CNC(=O)c3ccccc3)nc2s1 | 123% |
| O=C(NCCc1ccccc1)c1ccc(Cn2c(=O)c3cccn3c3cccnc32)cc1 | 51% |
| COc1ccc(C)cc1NC(=O)C(CCSC)NS(=O)(=O)c1ccc2c(c1)oc(=O)n2C (stereo not drawn) | 95% |
| CCOc1ccccc1NC(=O)c1cc(=O)c2ccc(C)cc2o1 | 44% (active) |
| CCN(Cc1ccccc1)c1ncnc2c1cnn2-c1ccc(F)cc1 | 79% |
| Cc1nc(-c2ccccc2)sc1-c1ccc(SCC(=O)NCc2ccccc2)nn1 | 58% |
| CCOC(=O)c1ccccc1NC(=O)CN1C(=O)CC(c2ccco2)Sc2ccccc21 (stereo not drawn) | 72% |
| COc1ccc(C(=O)CSc2nc(C)cc(C)n2)cc1C | 104% |
| COc1ccc(NC(=O)CN(c2cccc(C)c2C)S(=O)(=O)c2ccccc2)cc1OC | 61% |
| COc1ccc(S(=O)(=O)c2c(O)c3ccc(C(=O)NCc4ccc(Cl)cc4)cc3[nH]c2=O)cc1 | 89% |
| CCCN1C(=O)C(Cc2nc3ccccc3c(=O)n2CC)c2ccccc21 (stereo not drawn) | 84% |
| CCOc1ccc(NC(=O)CSC2=Nc3ccccc3C3=NC(CC(=O)NCc4ccco4)C(=O)N23)cc1 (stereo not drawn) | 69% |
| O=C(NCCc1ccccc1)C1CCN(Cc2cc3ccccc3n2Cc2ccccc2)CC1 | 79% |

| Compound | survival |
| --- | --- |
| CCOc1ccc2oc(=O)cc(CN3CCN(c4ccccc4)CC3)c2c1 | 83% |
| COc1ccc(Cn2c(CCC(=O)Nc3ccc(OC)c(Cl)c3)nc3cccnc32)cc1 | 113% |
| Fc1ccc(F)c(Nc2c3c(nc4ccc(Cl)cc24)CCC3)c1 | -18% (active) |
| COCCCNC(=O)N1[C@H](c2cccs2)[C@@H](C)C(=O)[C@@H](C)[C@@H]1c1cccs1 | 47% |
| Cc1cccc(N(CC(=O)NCCSCc2ccc(Cl)cc2)S(C)(=O)=O)c1C | 33% (active) |
| Cc1ccc(C(=O)N/C(=C/c2ccccc2)C(=O)NCc2ccco2)cc1 | 95% |
| Cc1ccc(NC(=O)Cn2cc(C(=O)C3CC3)c3ccccc32)cc1 | 148% |
| CCc1ccc(S(=O)(=O)c2nnn3c2nc(N2CCC(C(N)=O)CC2)c2cc(Cl)ccc23)cc1 | 69% |
| COc1ccccc1/C=C/c1nc2ccccc2n1C(C)C | 8% (active) |
| Cc1cc(C)nc(-n2nc(C)c3c2N(Cc2ccccc2F)C(=O)CC3c2ccc(Cl)cc2)n1 (stereo not drawn) | 100% |
| Cc1ccc(S(=O)(=O)Cc2ccc(C(=O)NCCc3ccc(Cl)cc3)o2)cc1 | 56% |
| CCC(CC)C(=O)Nc1cccc(-c2nc3ccccc3s2)c1 | 53% |
| CC1CCCN(S(=O)(=O)c2ccc(NC(=O)c3nc(SC(C)C)ncc3Cl)cc2)C1 (stereo not drawn) | 44% (active) |
| CCN1CCN(c2cc(C)c3cc(NC(=O)c4cc(Br)ccc4Cl)ccc3n2)CC1 | 32% (active) |
| O=C(Nc1ccc(C(=O)OCc2cc(=O)n3c4c(sc3n2)CCCC4)cc1)c1ccc(Cl)cc1 | 92% |
| CCOC(=O)C1CCN(C(=O)Cc2cccc3ccccc23)CC1 | 82% |
| CCOc1ccc(CNS(=O)(=O)c2c(C(=O)N3CCC(C)CC3)c(C)n(C)c2C)cc1OC | 81% |
| CCC(C)c1ccccc1OCC(=O)Nc1ccc(S(=O)(=O)Nc2cc(C)on2)cc1 (stereo not drawn) | 80% |
| COc1ccc(NC(=O)Cn2c(=O)oc3cc(S(=O)(=O)N4CCCCC4C)ccc32)cc1 (stereo not drawn) | 47% (active) |
| Cc1ccc(CN(C(=O)COc2ccccc2Cl)c2ccccn2)o1 | 59% |
| COc1ccc(NC(=O)CCCSc2nc(-c3ccco3)cc(C(F)(F)F)n2)cc1OC | 45% |
| COc1ccccc1CNC(=O)CCNS(=O)(=O)c1cccc2nsnc12 | 64% |
| CCCSc1ncc(Cl)c(C(=O)Nc2c(C(=O)Nc3ccc(C)cc3)oc3ccccc23)n1 | 62% |
| CCCCOc1ccc(Cn2c(=O)oc3ccc(C)cc32)cc1 | 40% (active) |
